From PubChem BioAssay AID2242 (National Center for Advancing Translational Sciences (NCATS), 2010)
In all, about 200,000 compounds went through this assay and about 720 (0.36%) were called active. Roughly 8% stayed inconclusive and do not appear here. The list shows a part of the results. Unmarked numbers belong to inactive results. The call rests on the fitted dose curve; in most records, active means well fitted activation curve with a large enough effect; inconclusive means small, poorly fitted or top-dose-only effect, or effect the other way, or another doubt; inactive means flat fitted curve, though single readings scatter.

Each molecule was assayed against Lysosomal alpha-glucosidase (Homo sapiens) (UniProt P10253) (assay: qHTS Assay for Activators of Human alpha-Glucosidase as a Potential Chaperone Treatment of Pompe Disease). Details: purified enzyme, 4-MU-alpha-glucoside fluorescence, 20 min; series mostly up to 76.9 µM; activity change, positive = activation: at the top concentration.
Procedure, shortened: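 Compounds titrated up to 77 uM against 4 nM enzyme and 400 uM methylumbelliferyl substrate at room temperature, 20 min, pH 5.0. Basic stop, then 4-methylumbelliferone fluorescence (365/440 nm) normalized to no-enzyme and enzyme controls; Hill-equation AC50.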
Further: nearly all actives have a fitted effect of over 80% in size.
Potency means the concentration at half of the fitted maximal effect.
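Wherever activity change, positive = activation is given: 0% = no enzyme basal signal and 100% = uninhibited enzyme activity.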

Row | Structure (SMILES) | Potency | activity change, positive = activation [%]
1 | CNc1nc(-c2ccccc2)cc(C)c1S(C)(=O)=O | 28.2 µM (active) | –
2 | COC(=O)c1ccc2nc(Nc3nc4ccc(F)cc4s3)sc2c1 | 12.6 µM (active) | –
3 | COCCOC(=O)C1=C(C)NC2=C(C(=O)CC(C)(C)C2)C1c1cccnc1 (configuration not stated) | 35.5 µM (active) | –
4 | CCn1c(=N)c(C(=O)NCCCOC)cc2c(=O)n3cccc(C)c3nc21 | 28.2 µM (active) | –
5 | CCCOc1ccccc1C1C(C(=O)OC)=CN(C(C)C)C=C1C(=O)OC | 39.8 µM (active) | –
6 | N#Cc1c(C(F)(F)F)cc(-c2cccc(Cl)c2)[nH]c1=O | 39.8 µM (active) | –
7 | Cc1ccccc1-n1c(=O)c(C#N)cc2c(=O)n3ccccc3nc21 | 35.5 µM (active) | –
8 | CCCc1cc(=O)oc2c(CN3CCCC3)c(O)c(Cl)cc12 | 35.5 µM (active) | –
9 | COc1cc2c(cc1/C=C/C(=O)O)OC(C)C2 (configuration not stated) | 39.8 µM (active) | –
10 | CCN1c2ccccc2-c2nc3ccccc3n2C1c1cccs1 (configuration not stated) | 35.5 µM (active) | –
11 | CCCn1nc(C(=O)Oc2ccc3c(C)cc(=O)oc3c2)c2ccccc2c1=O | 35.5 µM (active) | –
12 | CCN1C=C(C(=O)OC)C(c2cccc(OC)c2OC)C(C(=O)OC)=C1 | 35.5 µM (active) | –
13 | COc1ccc2cc3cc(C(=O)NCC4CCCO4)oc3nc2c1 (configuration not stated) | 35.5 µM (active) | –
14 | COC(=O)C1=CN(CC2CCCO2)C=C(C(=O)OC)C1c1ccccc1C(F)(F)F (configuration not stated) | 25.1 µM (active) | –
15 | COC(=O)Cc1c(C)c2ccc(OC(=O)c3ccco3)cc2oc1=O | 35.5 µM (active) | –
16 | COC(=O)C1=CN(Cc2cccs2)C=C(C(=O)OC)C1c1ccc(OC)cc1OC | 35.5 µM (active) | –
17 | COC(=O)C1=CN(C)C=C(C(=O)OC)C1c1ccccc1Cl | 31.6 µM (active) | –
18 | CC(C)OC(=O)c1c(N)n(CCCN2CCOCC2)c2nc3ccccc3nc12 | 39.8 µM (active) | –
19 | COCCn1c(N)c(C#N)c2nc3ccccc3nc21 | 35.5 µM (active) | –
20 | CCCNC(=O)c1c(N)n(-c2cccc(OC)c2)c2nc3ccccc3nc12 | 35.5 µM (active) | –
21 | CCC(=O)Nc1c(OC(=O)CC)ccc2c(C)cc(=O)oc12 | 35.5 µM (active) | –
22 | Cc1cc(=O)oc2cc(OCc3ccc(C(=O)N4CCN(c5ccccc5)CC4)cc3)ccc12 | 39.8 µM (active) | –
23 | Cc1cc(C)[n+](-c2ccc(C(C)C)cc2)c2[nH]c(=O)[nH]c(=O)c12 | 35.5 µM (active) | –
24 | CCCCc1c(C)c(C#N)c2[nH]c3ccccc3n2c1=O | 22.4 µM (active) | –
25 | O=S(=O)(c1ccc(N2CCC(c3ccc(Cl)cc3)=N2)cc1)N(CCO)CCO | 35.5 µM (active) | –

Row | Structure (SMILES) | Potency | activity change, positive = activation [%]
26 | CCNc1nc(N)c(C(=C(C#N)C#N)c2ccccc2)s1 | 35.5 µM (active) | –
27 | O=c1oc2c(CN3CCN(CCO)CC3)c(O)ccc2cc1-c1ccccn1 | 31.6 µM (active) | –
28 | CCS(=O)(=O)Nc1ccc(C2=NN(C(C)=O)C(c3cccs3)C2)cc1 (configuration not stated) | 35.5 µM (active) | –
29 | CN(C)CCCNS(=O)(=O)c1ccc(N2CCC(c3ccc(Cl)cc3)=N2)cc1 | 35.5 µM (active) | –
30 | COC(=O)c1cc2c(=O)n3ccccc3nc2n(C)c1=N | 25.1 µM (active) | –
31 | O=C1c2cnc3ncnn3c2CC2c3ccccc3CCN12 (configuration not stated) | 12.6 µM (active) | –
32 | CCOC(=O)c1cc2c(=O)n3ccccc3nc2n(CCOC)c1=NC(=O)c1ccncc1 | 31.6 µM (active) | –
33 | Nc1c(Cl)cc(Cl)cc1C(=O)OCC(=O)NC1CC1 | 35.5 µM (active) | –
34 | CC1(C)Cc2nc(N3CCCC3)c(C#N)cc2CO1 | 35.5 µM (active) | –
35 | CC(C)CCNc1nc(-c2ccco2)c2c(c1C#N)CCCC2 | 31.6 µM (active) | –
36 | Cc1ccc(-n2c(=O)c(C#N)cc3c(=O)n4ccccc4nc32)cc1 | 25.1 µM (active) | –
37 | Cc1cc(=O)oc2cc(OC(=O)c3nn(C(C)C)c(=O)c4ccccc34)ccc12 | 35.5 µM (active) | –
38 | COc1ccc(-c2cn3cccnc3n2)cc1F | 28.2 µM (active) | –
39 | CCC(=O)Oc1ccc2c(c1)OC1(OC(C)=O)OC(C)CC1=C2C (configuration not stated) | 5.62 µM (active) | –
40 | Cc1ccc(C)c(-n2c(=O)c(C#N)cc3c(=O)n4ccccc4nc32)c1 | 35.5 µM (active) | –
41 | Fc1cccc(-n2c(-c3ccco3)nc3nc4ccccc4nc32)c1 | 6.31 µM (active) | –
42 | CCC(=O)c1ccc(/C=C/c2nc3ccccc3n2C)o1 | 35.5 µM (active) | –
43 | C=CCn1c(N)c(C(=O)OCC(C)C)c2nc3ccccc3nc21 | 35.5 µM (active) | –
44 | O=C(NC1CC1)c1cc2c(s1)-c1ccccc1OC2 | 35.5 µM (active) | –
45 | CCCCn1c(NS(=O)(=O)c2ccc(C)cc2)c(S(=O)(=O)c2ccccc2)c2nc3ccccc3nc21 | 50.1 µM (active) | –
46 | COc1cc(C2NC(=S)NC(c3ccccc3)=C2C(C)=O)cc(Br)c1OCC(N)=O (configuration not stated) | 28.2 µM (active) | –
47 | N#Cc1c(-c2ccccc2F)cc(-c2cccnc2)nc1N | 35.5 µM (active) | –
48 | CCOC(=O)CC1C(=O)NCCN1C(=O)c1cc2c(=O)n3cccc(C)c3nc2s1 (configuration not stated) | 31.6 µM (active) | –
49 | O=C(Oc1ccc2c3c(c(=O)oc2c1)CCCC3)c1cccs1 | 35.5 µM (active) | –
50 | CCCCNC(=O)CCC(=O)Nc1ccc2nc(N3CCCCC3)cc(C)c2c1 | 25.1 µM (active) | –

Row | Structure (SMILES) | Potency | activity change, positive = activation [%]
51 | CCOC(=O)c1cnc2c(-c3ccc(F)cc3)cnn2c1C(F)(F)F | 31.6 µM (active) | –
52 | Cc1cc(NCCCO)n2c(nc3ccccc32)c1C#N | 35.5 µM (active) | –
53 | O=C(O)c1cc(-c2cccs2)nc2cc3c(cc12)OCCO3 | 25.1 µM (active) | –
54 | Nc1c(Cl)cc(Cl)cc1C(=O)OCC(=O)N1CCOCC1 | 31.6 µM (active) | –
55 | CCOC(=O)/C(C#N)=C/c1cn(CCC(=O)O)nc1-c1ccc(Br)cc1 | – | 9.4e-05
56 | Cc1c(-c2cccc(NC(=O)c3ccco3)c2)nc2ncccn12 | 35.5 µM (active) | –
57 | CCOC(=O)c1cc2c(=O)n3ccccc3nc2n(CCCOC)c1=NC(=O)c1cccnc1 | 35.5 µM (active) | –
58 | CSc1nc2n(n1)C(c1ccccn1)C1=C(CC(C)(C)CC1=O)N2 (configuration not stated) | 35.5 µM (active) | –
59 | COCCn1c(=O)[nH]c2cc(C(=O)NC(C)C)ccc2c1=O | 35.5 µM (active) | –
60 | COc1ccc2cc3cc(C(=O)NCc4ccco4)oc3nc2c1 | 31.6 µM (active) | –
61 | CCN1CCCC1CNC(=O)c1ccc2c(=O)n(CCOC)c(=O)[nH]c2c1 (configuration not stated) | 31.6 µM (active) | –
62 | CCOC(=O)C1=C(C)NC2=C(C(=O)CC(C)(C)C2)C1c1cccc(C)n1 (configuration not stated) | 35.5 µM (active) | –
63 | CCNc1cc2oc(=O)c(CN3CCOCC3)c(C)c2cc1C | 31.6 µM (active) | –
64 | CC(=O)Oc1ccc2c(C)c(CC(C)O)c(=O)oc2c1 (configuration not stated) | 39.8 µM (active) | –
65 | Cc1ccc2c(c1)c1ncnc(N3CCC4(CC3)OCCO4)c1n2C | 39.8 µM (active) | –
66 | Cc1c(C)c2cc(Cl)c(O)c(CN3CCN(C)CC3)c2oc1=O | 25.1 µM (active) | –
67 | CCCCCn1c(-c2ccco2)nc2nc3ccccc3nc21 | 39.8 µM (active) | –
68 | CCCN(CC(=O)Nc1ccc(Cl)cc1Cl)C(=O)/C=C/c1cc(OC)ccc1OC | 31.6 µM (active) | –
69 | O=c1oc2ccccc2cc1-c1nc2ccccc2o1 | 31.6 µM (active) | –
70 | O=S1(=O)CCN2C=C(Cl)C=C(Cl)C2=N1 | 35.5 µM (active) | –
71 | CN1c2ccccc2-c2nc3ccccc3n2C1c1cccs1 (configuration not stated) | 35.5 µM (active) | –
72 | COc1cc2c(cc1OC)C(C)N(C(=O)c1cc3c(s1)-c1ccccc1OC3)CC2 (configuration not stated) | 39.8 µM (active) | –
73 | CCCCCn1c(=NC(C)=O)c(C#N)cc2c(=O)n3ccccc3nc21 | 35.5 µM (active) | –
74 | CCCCN(C)C(=O)CCC(=O)Nc1ccc2nc(N3CCOCC3)cc(C)c2c1 | 39.8 µM (active) | –
75 | Nc1c(C(=O)OCC2CCCO2)c2nc3ccccc3nc2n1C1CCCC1 (configuration not stated) | 39.8 µM (active) | –

Row | Structure (SMILES) | Potency | activity change, positive = activation [%]
76 | CCN1C=C(C(=O)OC)C(c2cccc(C)c2)C(C(=O)OC)=C1 | 35.5 µM (active) | –
77 | Cc1cc(=O)n2ccccc2c1C#N | 35.5 µM (active) | –
78 | COCCCNC(=O)CCC(=O)Nc1ccc2nc(N3CCOCC3)cc(C)c2c1 | 28.2 µM (active) | –
79 | Nc1c(S(=O)(=O)c2cccs2)c2nc3ccccc3nc2n1CC1CCCO1 (configuration not stated) | 31.6 µM (active) | –
80 | CCCn1c(=NC(C)=O)c(C(=O)OCC)cc2c(=O)n3ccccc3nc21 | 35.5 µM (active) | –
81 | Cc1cc(C(F)(F)F)c(C#N)c(=O)[nH]1 | 31.6 µM (active) | –
82 | C=CCNc1oc(-c2cccc3ccccc23)nc1C#N | 31.6 µM (active) | –
83 | Cc1cc(C)c2c(n1)nn1c(NCCN3CCOCC3)cc(C)nc21 | 28.2 µM (active) | –
84 | CCNc1nc(C)c2cc(Br)c(=O)n(CC)c2n1 | 35.5 µM (active) | –
85 | N#C/C(=C(/O)CCCl)c1ccccn1 | 39.8 µM (active) | –
86 | CCC(C)NC(=O)c1cc2cc3ccc(OC)cc3nc2s1 (configuration not stated) | 35.5 µM (active) | –
87 | CCOC(=O)c1oc2ccccc2c1NC(=O)COc1ccc(F)cc1 | 35.5 µM (active) | –
88 | CCc1c(C)c2cc(Cl)c(O)c(CN3CCCCC3)c2oc1=O | 31.6 µM (active) | –
89 | CC(C)C(=O)Nc1c2c(nc3ccccc13)N(C)CC2 | 35.5 µM (active) | –
90 | COCCCn1c(=N)c(C(=O)NCC2CCCO2)cc2c(=O)n3cccc(C)c3nc21 (configuration not stated) | 35.5 µM (active) | –
91 | O=c1cccc2n1Cc1cc3ccccc3nc1-2 | 35.5 µM (active) | –
92 | Cc1ccc(N2N=C(c3ccc(F)cc3)CC2c2ccco2)cc1 (configuration not stated) | 28.2 µM (active) | –
93 | Cc1c(C)c2cc(Cl)c(O)c(CN(C)C)c2oc1=O | 39.8 µM (active) | –
94 | CC(=O)Oc1cc2oc(=O)cc(C)c2cc1OC(C)=O | 31.6 µM (active) | –
95 | Fc1ccc(CSc2nnc(-c3cc4c(s3)-c3ccccc3CC4)o2)cc1 | 28.2 µM (active) | –
96 | CCOC(=O)c1sc2c(c1C)C(c1cccs1)C1=C(CCCC1=O)N2 (configuration not stated) | 25.1 µM (active) | –
97 | CC(C)N(C(=O)COC(=O)c1cc(Cl)cc(Cl)c1N)C(C)C | 35.5 µM (active) | –
